High-throughput results from PubChem BioAssay.
HSF-1 act – HSF-1 activators, primary screen, NIH3T3-HGL cells, MG132 stress, luminescence, single point. NIH3T3-HGL HSF-1 luciferase reporter, 8 h; 100% = twice DMSO control signal. activation, % at 9 µM. hit rate 1.7% among 300,000. AID 504408, 2011;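 active = mean replicate activation of at least 50% with a set share of replicates each reaching 50%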
Platelet DG rel – inhibitors of platelet dense granule secretion, primary screen, cell-based, MLPCN, human platelets. hit rate 0.22% among 300,000. inhibition, %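 (compounds screened at 7.5 µM in platelet-rich plasma)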. human platelet-rich plasma, SFLLRN dense granule ATP release, luminescence;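 active = mean replicate score, as percent of positive control, at or above 50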
HSP90 inh – HSP90 inhibitors, primary screen, cell lysate, luminescence; Heat shock protein HSP 90 (rabbit reticulocyte lysate; luciferase refolding); Rabbit reticulocyte lysate, luciferase refolding luminescence, 3 h; inhibition, % at 5.6 µM; hit rate 0.91% among 290,000; AID 1789, 2009;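 active = inhibition above the screen-wide mean plus 3 SD, computed separately per campaign, cut at about 16% in these data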;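 also: inhibitors lower the luminescence because luciferase stays unfolded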
MPTP inh – mitochondrial permeability transition pore inhibitors, primary screen, biochemical, isolated mouse mitochondria, absorbance; hit rate 1.4% among 360,000; AID 602449, 2012; Ca2+ swelling absorbance, 30 min; inhibition, % at 10 µM;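 active = inhibition of 50% or more, scaled per plate between neutral and stimulator controls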
HSF1 inhib – HSF1 inhibitors in luciferase reporter cells, primary screen, cell-based, NIH3T3, luminescence; NIH3T3-HGL HSE-luciferase, MG132-induced, luminescence 8 h; active compounds read low; activity change, negative = inhibition, % at 7.5 µM (by protocol); hit rate 0.77% among 300,000;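 active = more than half of replicate wells show activity change below -50%, luminescence cut by over half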;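 also: luciferase reports HSF-1 transcriptional activity via heat shock element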
dFosB act – activators of delta FosB homodimer, primary screen, biochemical, fluorescence polarization, TAMRA-CDK5 oligo, single point | Protein FosB (Mus musculus), P13346 | purified delta FosB; percent of positive-control signal above neutral wells | activation, % at 25 µM | hit rate 0.99% among 340,000 | AID 493131, 2011;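 active = mean activation above about 17%, with every replicate also reaching it, limit read from the data, passing the limit was not always enough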
Target sequence (P13346 whole entry, looked up): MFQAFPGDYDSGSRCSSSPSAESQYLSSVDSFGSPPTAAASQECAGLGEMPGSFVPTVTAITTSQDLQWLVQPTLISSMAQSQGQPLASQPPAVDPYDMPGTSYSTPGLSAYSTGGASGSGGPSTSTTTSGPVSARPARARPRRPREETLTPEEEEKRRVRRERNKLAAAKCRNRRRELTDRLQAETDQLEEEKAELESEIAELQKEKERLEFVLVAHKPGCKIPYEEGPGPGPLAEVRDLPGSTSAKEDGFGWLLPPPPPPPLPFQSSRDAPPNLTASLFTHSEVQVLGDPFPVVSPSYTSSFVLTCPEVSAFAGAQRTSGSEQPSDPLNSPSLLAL
Large screens that a line does not name were inactive. Most compounds without a hit are left out; they make up all but 4.9% or so of the library.

Clc1ccc(-n2nnnc2Sc2ncnc3sccc23)cc1	HSF-1 act 128.9
Cc1ccc(SCc2cn3c(C)csc3n2)cc1	HSF-1 act 91
COc1nc(-c2ccccc2)c2cc(Br)ccc2n1	HSF1 inhib -68 (no result: HSP90 inh)
CCc1c(C)sc(NC(=O)CC#N)c1C#N	none
N#Cc1c(NCCN)nc(NCc2ccccc2)c2c1CCN(Cc1ccccc1)C2	dFosB act 24 (no result: HSF-1 act, Platelet DG rel, HSF1 inhib)
COc1cccc2sc(Nc3nc4ccc(NC(C)=O)cc4s3)nc12	dFosB act 34.7
CC(C)CC(=O)n1sc(NC(=O)c2ccccc2)nc1=O	none
Cc1cccc(C)c1-n1nnnc1C1c2ccccc2C(=O)N1C1CC1 (stereo not drawn)	none (no result: HSF-1 act, Platelet DG rel, HSP90 inh, HSF1 inhib, dFosB act)
Cc1nc(-c2cc(-c3ccc(Cl)cc3)no2)cs1	HSF-1 act 71
Cc1cc(Sc2nnc(N)s2)c2ccccc2n1	HSF-1 act 136.0
COc1ccccc1-c1nnc(Nc2nc3c(OC)cccc3s2)o1	HSF-1 act 213.5
O=C(OCCCCN1C(=O)c2ccccc2C1=O)c1ccc(S(=O)(=O)N2CCCC2)cc1	Platelet DG rel 58
O=C(CSc1ccc(Cl)cc1)N1CCN(c2c(Cl)cccc2[N+](=O)[O-])CC1	HSF-1 act 69.6
Cc1cc(N/N=C/c2ccc(Cl)cc2)nc(NCc2ccccc2)n1	dFosB act 53
CCN1CCCC1CNC(=O)c1ccccc1Cl (stereo not drawn)	none
CN(CCOc1ccccc1)C(=O)C1CCC(=O)N(CCc2ccc(Cl)cc2)C1 (stereo not drawn)	HSF-1 act 59
CC1(C(=O)NC2CCc3ccccc32)CCN1CCc1ccccc1 (stereo not drawn)	none (no result: HSF-1 act, Platelet DG rel, HSP90 inh, HSF1 inhib, dFosB act)
Cc1ccc(NC(=O)C2CCCN2S(=O)(=O)c2ccc3c(c2)n(C)c(=O)c(=O)n3C)cc1C (stereo not drawn)	HSF1 inhib -53
Nc1n[nH]c2cc(=O)n(-c3cccc(C(F)(F)F)c3)nc12	none
CC(=O)c1cccc(NC(=O)C2C3C=CC(C3)C2C(=O)O)c1 (stereo not drawn)	HSF-1 act inconclusive
CN(C)S(=O)(=O)c1cccc(NC(=O)COC(=O)/C=C/c2ccc(Br)o2)c1	none
Cc1ccc(NN2C(=O)C=C(c3ccc(Cl)cc3)C2=O)cc1	HSF-1 act 59.8, Platelet DG rel 56.9
N#CC1=C(N)C(C#N)(C#N)C(c2cccnc2)C2CCCC=C12 (stereo not drawn)	none (no result: HSF-1 act, Platelet DG rel, MPTP inh, HSF1 inhib, dFosB act)
Cc1ccc(-c2noc(CCCC(=O)NC3CCCCC3)n2)cc1	none
CC(=O)OCCn1c2nc(=O)[nH]c(=O)c-2nc2cc(C)c(C)cc21	HSP90 inh 20
COc1ccc(C(=O)COC(=O)CN2C(=O)c3ccccc3C2=O)c(OC)c1	dFosB act 19.3
Cc1ccc(NC(CC(=O)c2ccccc2)c2ccc(F)cc2)cc1 (stereo not drawn)	none
Cc1ccc(/C=N/n2c(-c3cccc(Cl)c3)n[nH]c2=S)o1	none (no result: dFosB act)
CCCCCCCCN1C(=O)[C@H](CC(=O)NCCCOCCCC)C[C@@]2(C(=O)OC)CC(C)(C)CC=C12	none (no result: HSF-1 act, Platelet DG rel, HSP90 inh, HSF1 inhib, dFosB act)
Cc1cc(C)c2c(n1)sc1c(=O)[nH]c(SCc3ccccc3)nc12	HSF1 inhib -89
CNc1cncc(-c2ccc(CN(C)C)cc2)n1	none (no result: HSF-1 act, Platelet DG rel, HSP90 inh, HSF1 inhib, dFosB act)
Cc1ccc(C)c2[nH]c(=O)c(CN(CC3CCCO3)C(=S)NCc3ccco3)cc12 (stereo not drawn)	none
O=C(c1ccccc1)N1CCN(c2ncnc3c2cnn3-c2ccccc2)CC1	none
C=CCOc1ccc(-c2nc3c(c(=O)[nH]c(=O)n3Cc3ccccc3)n2CCCOC)cc1	HSF-1 act 63
CS(=O)(=O)c1ccc2nc(NC(=O)C3=NN(c4ccccc4)C(=O)CC3)sc2c1	none
CC(=O)c1ccc(Nc2nc(NCCO)nc(OC(C(F)(F)F)C(F)(F)F)n2)cc1	none
Cc1ccc(NC(=O)CCCNC(=O)c2ccc(Cl)cc2)nc1	none
Cc1ccc(SCCN2CCN(C)CC2)cc1	HSF-1 act 57.9
C/C(=N\O)c1cc(Cl)cc(Cl)c1O	none (no result: HSF-1 act, Platelet DG rel, HSF1 inhib)
Cc1cc(NC(=O)Nc2cccc([N+](=O)[O-])c2)no1	none
Cc1cc(Cl)ccc1OCCCC(=O)N1CCOCC1	HSF1 inhib -65
N/C(=N\OC(=O)Nc1ccccc1)c1ncc([N+](=O)[O-])s1	HSF-1 act 65
CCCC(=O)NC(c1ccccc1OC)c1ccc2cccnc2c1O (stereo not drawn)	HSP90 inh 24
O=C(Cc1ccsc1)Nc1ccc(S(=O)(=O)C(F)F)cc1	HSF1 inhib -64
COC(=O)/C(=C\Nc1ccc(Cl)c2ccccc12)c1ncc(C(F)(F)F)cc1Cl	none
C=CCN(Cc1ccc(Cl)s1)C(=O)c1cc(S(=O)(=O)N2CCOCC2)ccc1F	none (no result: HSF-1 act, Platelet DG rel, HSP90 inh, HSF1 inhib)
c1ccc(CN2CCN(c3nc(NCc4ccco4)c4ccccc4n3)CC2)cc1	dFosB act 27.9
CCOC(=O)C1CCCN(S(=O)(=O)Cc2ccccc2)C1 (stereo not drawn)	none
COC(=O)c1ccc2c(=O)[nH]c(CSc3nc(-c4ccc(F)cc4)cs3)nc2c1	none
N#Cc1ccccc1NC(=O)COc1ccc2c(c1)OCO2	HSF-1 act 88.1
CN(CCCS(=O)(=O)[O-])c1ccc(/C=C/c2ccc3ccccc3[n+]2C)cc1	none
CC(=O)c1ccc(N=c2scc(C)n2C(C)C)cc1	none
O=C(NC(=S)NNC(=O)c1ccc(Cl)cc1Cl)c1cccnc1	none
CCC(c1nnnn1Cc1ccccc1)N(Cc1ccco1)Cc1cc2cc(OC)ccc2[nH]c1=O (stereo not drawn)	Platelet DG rel inconclusive
Cc1ccccc1NC(=S)C1=C(O)c2sccc2N(C)S1(=O)=O	HSF-1 act 58
Cc1cc(C)c(S(=O)(=O)N2CCN=C2c2ccccc2)cc1C	none
O=C(O)c1cc(S(=O)(=O)N(Cc2ccccc2)c2ccccc2Cl)ccc1Cl	HSF1 inhib -52
CN(c1ccccc1)c1nc(N)c(C#N)c(CC#N)c1C#N	HSF-1 act 69
O=C(Nc1nc(-c2cccs2)cs1)c1ccc(S(=O)(=O)N2CCCCC2)cc1	HSF1 inhib -61
Cc1cc(C)c(C(=O)/C=C/c2cccc3ccccc23)c(=O)[nH]1	HSF-1 act 84
COC1(OC)C(/C=C/c2ccc(C)cc2)C(C#N)(C#N)C1(OC)OC (stereo not drawn)	HSF-1 act 55
O=C1NC(=O)C2(CCc3ccccc32)N1 (stereo not drawn)	HSF1 inhib -77.2
CCN1C[C@@H]2[C@@H]3C(=O)N(C)C(=O)[C@@H]3[C@](CC)(C1=O)N2C(=O)c1ccc(C)cc1	none (no result: HSF-1 act, Platelet DG rel, HSP90 inh, HSF1 inhib)
COc1ccc(C(=O)NC(=S)N(C)Cc2ccccc2)cc1Br	HSF-1 act 53.6
Cc1nc2c(-c3ccc(Cl)cc3)cnn2c2c1CCC2	none
O=C(/C=C/c1ccccc1)Nc1ccc(Cl)cn1	HSF-1 act inconclusive
CCOc1ccc(NC(=S)N(CCc2ccncc2)C(C)C)cc1	HSF1 inhib -53
CN(C)c1ccc(/C=N/NC(=O)CNC(=O)c2ccco2)cc1	none
